PubChem BioAssay (NCATS)
Records with an inconclusive call do not appear. Where a call stands in place of a potency, no number is given. Activity calls are given as the source filed them. The call rests on the fitted dose curve.

target: Atrial natriuretic peptide receptor 2 (Homo sapiens) (UniProt P20594); test: Natriuretic polypeptide receptor (hNpr2) antagonism - Pilot subtype selectivity assay (AID 1347050); conditions: NPR2-expressing cells, cGMP antagonist-mode read-out; series mostly up to 38.3 µM
Sequence (P20594 whole entry, looked up): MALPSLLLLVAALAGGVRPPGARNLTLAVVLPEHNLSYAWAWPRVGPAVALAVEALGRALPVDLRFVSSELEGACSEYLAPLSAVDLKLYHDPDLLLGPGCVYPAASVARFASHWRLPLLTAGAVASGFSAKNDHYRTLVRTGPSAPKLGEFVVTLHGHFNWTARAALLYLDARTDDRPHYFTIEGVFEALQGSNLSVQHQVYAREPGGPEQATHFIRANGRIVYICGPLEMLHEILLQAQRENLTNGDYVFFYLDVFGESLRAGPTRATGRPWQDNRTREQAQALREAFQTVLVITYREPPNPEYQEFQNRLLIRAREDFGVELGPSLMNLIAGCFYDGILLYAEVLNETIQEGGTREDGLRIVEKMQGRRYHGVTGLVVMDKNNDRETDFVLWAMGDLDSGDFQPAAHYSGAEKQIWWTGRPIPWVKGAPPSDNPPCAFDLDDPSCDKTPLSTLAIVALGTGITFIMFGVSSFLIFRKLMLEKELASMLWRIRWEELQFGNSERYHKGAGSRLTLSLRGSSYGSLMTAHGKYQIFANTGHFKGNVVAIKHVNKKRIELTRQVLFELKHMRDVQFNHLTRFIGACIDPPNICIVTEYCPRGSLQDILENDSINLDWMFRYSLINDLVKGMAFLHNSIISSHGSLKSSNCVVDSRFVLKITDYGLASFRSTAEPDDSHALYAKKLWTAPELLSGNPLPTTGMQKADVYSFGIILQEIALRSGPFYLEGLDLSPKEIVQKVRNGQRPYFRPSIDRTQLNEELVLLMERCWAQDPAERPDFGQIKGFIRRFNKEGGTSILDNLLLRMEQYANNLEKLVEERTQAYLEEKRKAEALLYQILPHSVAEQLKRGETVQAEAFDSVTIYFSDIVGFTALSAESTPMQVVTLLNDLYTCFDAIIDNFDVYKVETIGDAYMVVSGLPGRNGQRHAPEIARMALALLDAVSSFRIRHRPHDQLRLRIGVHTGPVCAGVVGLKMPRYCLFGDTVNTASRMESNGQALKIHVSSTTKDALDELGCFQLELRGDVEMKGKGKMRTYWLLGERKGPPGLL
Procedure: F. Fan, B. F. Binkowski, B. L. Butler, P. F. Stecha, M. K. Lewis, K. V. Wood, Novel genetically encoded biosensors using firefly luciferase. ACS Chem Biol 3, 346-351 (2008).
PROTOCOL TABLE (as described by Inglese J, Shamu CE and Guy RK. 2007)
SEQUENCE No. (e.g., 1, 2, 3, etc.); […] (e.g., Cells, Incubation, Reagent, etc.); VALUE and DESCRIPTION.
1. Cells. Seed 1500 HEK293 cGMP-sensor cells expressing hNpr2 per well in 4uL into Greiner 1536-well white/solid bottom high base, TC plates.
2. Incubation. Incubate plated cells at 37C in 5% CO2, 95% RH overnight.
3. Reagent. Add 1uL per well GloSensor reagent from Promega (2% final concentration) or CO2 independent media vehicle control to respective columns of Greiner 1536-well plates.
4. Incubation. Incubate plated cells at ambient temperature for 2 h., protect from light.
5. Compounds. Library compounds and DMSO vehicle control added at 23nL per well, transferred by Pin Tool.
6. Incubation. Incubate plated cells for 30 min. at ambient temperature, protect from light.
7. Detector. GloSensor baseline pre-read luminescence measured using CCD-based camera (Viewlux).
8. Compound. Add 1uL of hNppC peptide to 1 nM final concentration to stimulate hNpr2 or CO2 independent media as vehicle control.
9. Incubation. Incubate treated cells at ambient temperature for 20 min., protect from light.
10. Detector. GloSensor post-hNppC luminescence measured using CCD-based camera (Viewlux).
NOTES (numbers refer to Sequence numbers above)
1. HEK293 cells expressing hNpr2 and GIP/pGS-40F were grown to 85-95% confluence (48-72 h) in T175 culture flasks (CO2 independent media supplemented with 10% FBS, 1% Pen/Strep antibiotics, and 1 ug/mL puromycin). Trypsinize and harvest cells from T175 culture flasks and filter through 40 um cell strainer. Cells counted with Invitrogen Countess (30,000,000 - 50,000,000 cells/flask). Cells diluted to a final concentration of 375 cells/uL in CO2 independent media and a Millipore multidrop used to dispense 1500 cells per well (4uL/well) into 9 x1536-well Greiner White/Solid bottom, high base tissue-culture treated (TC) plates and one Aurora 1536-well Black/Clear bottom, low base, TC plate (for visual inspection of cell health throughout the duration of the assay).
2. Cells incubated for 24 h. at 37C in 95% RH incubator with metal lid having gas-exchange holes.
3. Prepare GloSensor Reagent (Promega): Reconstitute GloSensor luciferase substrate by adding 8.2mL Hepes buffer to 250mg substrate, mix well, protect from light and stored at -80C. Prepare a fresh 12% GloSensor solution in CO2 independent supplemented plating media (see above). Mix well and store at ambient temperature, protected from light. 1uL 12% GloSensor Luciferase Reagent added (2% final concentration) to respective columns of 9 x 1536-well Greiner plate with BioRaptr, 1uL CO2 independent plating media added to respective columns as vehicle control with BioRaptr.
4. Cells incubated for 2 h. at ambient temperature, protected from light with metal lid having gas-exchange holes.
5. 23nL of LOPAC1280 library compounds (7 plates) or DMSO vehicle control transferred to 9 Greiner white/solid bottom high base, TC plates in 7 interplate 1:5 titrations (see Yasgar, A. et al. 2008) with Pintool. Two of the 9 plates are DMSO-only in compound field at beginning and end of compound library-treated plates.
6. Cells incubated for 30-50 min. at ambient temperature protected from light with metal lid having gas-exchange holes.
7. Read cellular baseline GloSensor luminescence in presence of test library compounds on the ViewLux [Exposure = 10 s.; Gain = High; Speed = Slow; and Binning = 2X.]
8. hNppC peptide agonist solution prepared at 1 mM (in H2O) stock concentration. From this a working dilution was prepared at 6 nM in CO2 Independent media. […]
Potency means the concentration at half of the fitted maximal effect.

| SMILES | Potency |
| --- | --- |
| CCc1cccc(N(C)C(N)=Nc2cccc3ccccc23)c1 | inactive |
| CC(=O)Oc1cc(C(C)C)c(OCCN(C)C)cc1C | inactive |
| CCCCNC(=O)NS(=O)(=O)c1ccc(C)cc1 | inactive |
| COc1ccc(CN(CCN(C)C)c2ccccn2)cc1 | inactive |
| CCN1CCc2nc(N)oc2CC1 | inactive |
| NCCCNCCSP(=O)(O)O | inactive |
| C[C@H](CS)C(=O)N1CCC[C@H]1C(=O)O | inactive |
| C[C@]12C=CC(=O)C=C1CC[C@H]1[C@@H]3C[C@@H](O)[C@](O)(C(=O)CO)[C@@]3(C)C[C@H](O)[C@@]12F | inactive |
| Brc1c(NC2=NCCN2)ccc2nccnc12 | inactive |
| CN(C)CC/C=C1\c2ccccc2COc2ccccc21 | inactive |
| COCCCC/C(=N\OCCN)c1ccc(C(F)(F)F)cc1 | inactive |
| Nc1c2c(nc3ccccc13)CCCC2O (stereo not given) | inactive |
| Cc1cc(C)c(/C=C2\C(=O)Nc3ccccc32)[nH]1 | inactive |
| CN=C(NC#N)NCCSCc1nc[nH]c1C | inactive |
| O=C(O)CP(=O)(O)O | inactive |
| COc1ccc(CCN(C)CCCC(C#N)(c2cc(OC)c(OC)c(OC)c2)C(C)C)cc1OC (stereo not given) | inactive |
| CCN(CC)CC(=O)Nc1c(C)cccc1C | inactive |
| CN(C)CCN(Cc1cccs1)c1ccccn1 | inactive |
| CN(C)C(=O)Oc1cccc([N+](C)(C)C)c1 | inactive |
| Cc1nnc(SCC2=C(C(=O)O)N3C(=O)[C@@H](NC(=O)Cn4cnnn4)[C@H]3SC2)s1 | inactive |

| SMILES | Potency |
| --- | --- |
| c1cc(CN2CCCCC2)cc(OCCCNc2nc3ccccc3s2)c1 | inactive |
| O=C(CCCN1CCC(O)(c2cccc(C(F)(F)F)c2)CC1)c1ccc(F)cc1 | inactive |
| C[C@]12CCC(=O)C=C1CC[C@@H]1[C@@H]2C(=O)C[C@@]2(C)[C@H]1CC[C@]2(O)C(=O)CO | inactive |
| CCCN1C[C@H](CSC)C[C@@H]2c3cccc4[nH]cc(c34)C[C@H]21 | inactive |
| NC(=O)N1c2ccccc2C=Cc2ccccc21 | inactive |
| Cc1cccc(C)c1NC(=O)C(C)N (stereo not given) | inactive |
| Cc1scc2c1N(C(=O)CN1CCN(C)CC1)c1ccccc1NC2=O | inactive |
| C[N+](C)(C)CCCCCCCCCC[N+](C)(C)C | inactive |
| CCCNC(C)C(=O)Nc1ccccc1C (stereo not given) | inactive |
| O=C(O)CN(CCOCCOCCN(CC(=O)O)CC(=O)O)CC(=O)O | inactive |
| CNC1(C)C2CCC(C2)C1(C)C (stereo not given) | inactive |
| CCOC(=O)c1cnc2c(cnn2CC)c1NN=C(C)C | inactive |
| Cc1ccc(S(=O)(=O)NC(=O)NN2CCCCCC2)cc1 | inactive |
| CCC(=O)c1ccc2c(c1)N(CCCN(C)C)c1ccccc1S2 | inactive |
| CCCCNc1ccc(C(=O)OCCN(C)C)cc1 | inactive |
| C[n+]1cc2c3c(ccc2c2ccc4cc5c(cc4c21)OCO5)OCO3 | 2.61 µM (active) |
| CCCCNc1c(C(=O)OCC)c(C)nc2c1cnn2CC | inactive |
| CN1C(=O)CC[C@H]1c1cccnc1 | inactive |
| NS(=O)(=O)c1cc2c(cc1Cl)NC(C1CC3C=CC1C3)NS2(=O)=O (stereo not given) | inactive |
| CC(C(=O)O)c1ccc(CC2CCCC2=O)cc1 (stereo not given) | inactive |
